# Measured values from the supplement of paper PMC10849652.
# About 7,900 targets were measured; listed, in parts, are those with a hit and a random draw of the rest. About 0.6% of all pairs of compound and target were hits. A number with no mark means an inactive call.
# Experiments:
# Experiment in all cases: log2 fold change, soluble protein after heating vs DMSO (PISA); higher = thermal stabilisation; K562 cells, 10 uM, 30 min; active = over 0.2 and 3.5 SD of the protein, either way, in both replicates (recomputed)
# saracatinib = compound: CN1CCN(CCOc2cc(OC3CCOCC3)c3c(Nc4c(Cl)ccc5c4OCO5)ncnc3c2)CC1 [saracatinib]
# Outline: (§1)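 K562 cells at 2×10^6 cells/mL were treated for 30 min with 10 μM compound, and aliquots were heated for 3 min over 48°C-58°C before pooling. Extraction used PBS with 0.5% NP-40 at 4°C, and soluble protein was the supernatant after 21,000xg for 90 min, measured by TMTpro 16plex LC-MS/MS with channel sums equalised. Thermal stability values, relative to control samples and from duplicates, are log2 fold changes.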
# sotrastaurin = compound: CN1CCN(c2nc(C3=C(c4c[nH]c5ccccc45)C(=O)NC3=O)c3ccccc3n2)CC1 [sotrastaurin]
# Outline: as §1
# alvocidib = compound: CN1CC[C@H](c2c(O)cc(O)c3c(=O)cc(-c4ccccc4Cl)oc23)[C@H](O)C1 [alvocidib]
# Outline: as §1
# Tubastatin A = compound: CN1CCc2c(c3ccccc3n2Cc2ccc(C(=O)NO)cc2)C1 [Tubastatin A]
# Outline: as §1
# [1] = compound: CNC(=O)C1=CC=CC=C1NC2=NC(=NC=C2Cl)NC3=C(C=C(C=C3)N4CCOCC4)OC
# Outline: as §1
# defactinib = compound: CNC(=O)c1ccc(Nc2ncc(C(F)(F)F)c(NCc3nccnc3N(C)S(C)(=O)=O)n2)cc1 [defactinib]
# Outline: as §1
# rucaparib = compound: CNCc1ccc(-c2[nH]c3cc(F)cc4c3c2CCNC4=O)cc1 [rucaparib]
# Outline: as §1
# [2] = compound: CNc1nc(-c2ccc3c(N)n[nH]c3c2)cc(N2C[C@@H](C(=O)NC3CCCCC3)CC[C@H]2C)n1
# Outline: as §1
# encorafenib = compound: COC(=O)N[C@@H](C)CNc1nccc(-c2cn(C(C)C)nc2-c2cc(Cl)cc(NS(C)(=O)=O)c2F)n1 [encorafenib]
# Outline: as §1
# [3] = compound: COC(=O)[C@H](CCSC)NC(=O)C1=C(C=C(C=C1)NC[C@H](CS)N)C2=CC=CC=C2
# Outline: as §1
# Chain of UniProt Q92968 (Q92968 whole entry, looked up): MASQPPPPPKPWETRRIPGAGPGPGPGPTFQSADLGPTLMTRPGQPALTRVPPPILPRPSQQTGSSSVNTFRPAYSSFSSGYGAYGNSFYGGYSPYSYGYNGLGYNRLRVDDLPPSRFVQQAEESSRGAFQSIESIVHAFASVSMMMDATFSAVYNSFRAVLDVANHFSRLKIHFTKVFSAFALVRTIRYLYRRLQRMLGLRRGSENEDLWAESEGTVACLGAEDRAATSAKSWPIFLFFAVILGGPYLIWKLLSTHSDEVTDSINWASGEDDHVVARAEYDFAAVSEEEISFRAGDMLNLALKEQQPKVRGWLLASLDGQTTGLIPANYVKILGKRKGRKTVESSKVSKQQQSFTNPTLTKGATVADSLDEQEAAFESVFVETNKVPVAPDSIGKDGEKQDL
# Chain of UniProt Q8TBX8 (Q8TBX8 whole entry, looked up): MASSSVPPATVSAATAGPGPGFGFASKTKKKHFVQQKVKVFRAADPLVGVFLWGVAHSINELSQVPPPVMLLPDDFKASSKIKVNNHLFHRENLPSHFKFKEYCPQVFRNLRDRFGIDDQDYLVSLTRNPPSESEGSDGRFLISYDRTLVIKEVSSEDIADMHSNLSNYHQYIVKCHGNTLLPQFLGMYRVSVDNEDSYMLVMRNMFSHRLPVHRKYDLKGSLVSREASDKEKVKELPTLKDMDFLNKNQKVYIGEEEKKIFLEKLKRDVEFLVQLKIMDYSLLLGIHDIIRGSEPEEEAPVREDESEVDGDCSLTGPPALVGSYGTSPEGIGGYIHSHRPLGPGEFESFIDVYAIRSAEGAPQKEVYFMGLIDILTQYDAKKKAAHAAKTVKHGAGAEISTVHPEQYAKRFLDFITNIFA
# Chain of UniProt Q9NW08 (Q9NW08 whole entry, looked up): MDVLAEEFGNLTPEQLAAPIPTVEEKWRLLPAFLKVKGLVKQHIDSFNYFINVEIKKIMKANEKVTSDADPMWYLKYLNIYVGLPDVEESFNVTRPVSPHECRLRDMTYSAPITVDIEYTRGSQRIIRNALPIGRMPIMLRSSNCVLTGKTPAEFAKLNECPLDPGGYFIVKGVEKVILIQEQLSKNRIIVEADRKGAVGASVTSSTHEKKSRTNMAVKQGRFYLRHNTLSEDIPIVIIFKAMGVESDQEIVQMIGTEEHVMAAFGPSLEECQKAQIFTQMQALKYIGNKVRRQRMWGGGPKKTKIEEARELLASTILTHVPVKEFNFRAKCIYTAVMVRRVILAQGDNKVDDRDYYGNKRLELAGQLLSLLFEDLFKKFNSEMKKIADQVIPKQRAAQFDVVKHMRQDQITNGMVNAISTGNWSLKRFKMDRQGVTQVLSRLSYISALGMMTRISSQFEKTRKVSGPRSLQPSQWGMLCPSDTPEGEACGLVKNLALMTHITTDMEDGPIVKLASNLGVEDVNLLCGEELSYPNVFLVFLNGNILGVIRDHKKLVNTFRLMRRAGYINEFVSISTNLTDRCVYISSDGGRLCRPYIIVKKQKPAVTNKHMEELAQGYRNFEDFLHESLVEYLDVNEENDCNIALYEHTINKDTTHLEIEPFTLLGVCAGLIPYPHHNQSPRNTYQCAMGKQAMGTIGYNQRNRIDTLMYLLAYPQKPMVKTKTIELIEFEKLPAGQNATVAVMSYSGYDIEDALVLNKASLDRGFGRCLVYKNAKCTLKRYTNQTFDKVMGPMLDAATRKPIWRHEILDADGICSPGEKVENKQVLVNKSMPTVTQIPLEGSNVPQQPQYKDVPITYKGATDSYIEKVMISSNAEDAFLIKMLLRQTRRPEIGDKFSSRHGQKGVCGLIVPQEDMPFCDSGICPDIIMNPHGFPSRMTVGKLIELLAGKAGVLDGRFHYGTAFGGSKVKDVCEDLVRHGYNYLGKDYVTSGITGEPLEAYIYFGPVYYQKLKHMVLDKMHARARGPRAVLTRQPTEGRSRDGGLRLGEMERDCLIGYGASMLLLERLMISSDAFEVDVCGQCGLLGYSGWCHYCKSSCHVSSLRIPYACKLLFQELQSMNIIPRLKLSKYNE
# Chain of UniProt P78356 (P78356 whole entry, looked up): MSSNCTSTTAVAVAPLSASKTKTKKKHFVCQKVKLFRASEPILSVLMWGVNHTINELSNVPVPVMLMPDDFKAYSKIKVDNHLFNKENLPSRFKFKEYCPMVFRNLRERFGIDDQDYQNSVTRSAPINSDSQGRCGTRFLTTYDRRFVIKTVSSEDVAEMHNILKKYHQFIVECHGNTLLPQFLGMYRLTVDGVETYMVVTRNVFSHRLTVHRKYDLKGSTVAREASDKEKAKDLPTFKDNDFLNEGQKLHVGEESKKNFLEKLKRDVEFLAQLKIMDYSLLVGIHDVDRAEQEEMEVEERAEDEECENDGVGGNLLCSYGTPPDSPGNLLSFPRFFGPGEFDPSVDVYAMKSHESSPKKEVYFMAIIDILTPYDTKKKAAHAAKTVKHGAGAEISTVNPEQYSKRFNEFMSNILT
# Chain of UniProt O00408 (O00408 whole entry, looked up): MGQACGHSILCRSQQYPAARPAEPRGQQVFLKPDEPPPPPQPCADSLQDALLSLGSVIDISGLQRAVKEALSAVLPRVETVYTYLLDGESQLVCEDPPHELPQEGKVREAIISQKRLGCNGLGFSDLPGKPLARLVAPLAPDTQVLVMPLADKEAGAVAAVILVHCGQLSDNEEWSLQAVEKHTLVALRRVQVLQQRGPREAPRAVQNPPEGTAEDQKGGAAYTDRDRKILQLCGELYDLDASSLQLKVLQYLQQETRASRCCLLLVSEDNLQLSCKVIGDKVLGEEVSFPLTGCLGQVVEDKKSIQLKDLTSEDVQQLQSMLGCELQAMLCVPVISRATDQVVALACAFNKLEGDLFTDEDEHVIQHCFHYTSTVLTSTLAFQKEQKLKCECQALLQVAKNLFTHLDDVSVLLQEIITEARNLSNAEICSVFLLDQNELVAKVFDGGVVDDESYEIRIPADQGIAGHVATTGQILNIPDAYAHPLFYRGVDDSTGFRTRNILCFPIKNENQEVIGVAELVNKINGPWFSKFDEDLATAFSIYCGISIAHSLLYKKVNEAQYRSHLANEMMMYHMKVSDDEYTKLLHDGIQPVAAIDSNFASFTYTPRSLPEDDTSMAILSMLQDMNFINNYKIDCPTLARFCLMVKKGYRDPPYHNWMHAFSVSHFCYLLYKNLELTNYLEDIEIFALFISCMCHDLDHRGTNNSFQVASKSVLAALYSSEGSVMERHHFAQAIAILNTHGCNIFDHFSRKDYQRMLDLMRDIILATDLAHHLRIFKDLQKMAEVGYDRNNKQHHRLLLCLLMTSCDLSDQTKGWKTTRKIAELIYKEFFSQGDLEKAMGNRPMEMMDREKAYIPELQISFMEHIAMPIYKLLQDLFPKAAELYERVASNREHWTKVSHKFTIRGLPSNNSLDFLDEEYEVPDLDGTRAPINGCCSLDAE
# Chain of UniProt Q9Y5K3 (Q9Y5K3 whole entry, looked up): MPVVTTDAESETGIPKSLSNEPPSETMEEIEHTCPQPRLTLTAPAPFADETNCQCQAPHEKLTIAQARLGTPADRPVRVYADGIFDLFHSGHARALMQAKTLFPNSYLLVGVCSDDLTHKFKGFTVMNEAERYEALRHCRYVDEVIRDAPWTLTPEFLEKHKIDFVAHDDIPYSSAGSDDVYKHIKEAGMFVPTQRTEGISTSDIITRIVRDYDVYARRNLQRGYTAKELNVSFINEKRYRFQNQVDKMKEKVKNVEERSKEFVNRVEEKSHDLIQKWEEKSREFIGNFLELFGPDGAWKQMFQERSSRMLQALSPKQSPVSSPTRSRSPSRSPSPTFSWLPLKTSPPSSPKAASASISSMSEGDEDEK
# Chain of UniProt P19174 (P19174 whole entry, looked up): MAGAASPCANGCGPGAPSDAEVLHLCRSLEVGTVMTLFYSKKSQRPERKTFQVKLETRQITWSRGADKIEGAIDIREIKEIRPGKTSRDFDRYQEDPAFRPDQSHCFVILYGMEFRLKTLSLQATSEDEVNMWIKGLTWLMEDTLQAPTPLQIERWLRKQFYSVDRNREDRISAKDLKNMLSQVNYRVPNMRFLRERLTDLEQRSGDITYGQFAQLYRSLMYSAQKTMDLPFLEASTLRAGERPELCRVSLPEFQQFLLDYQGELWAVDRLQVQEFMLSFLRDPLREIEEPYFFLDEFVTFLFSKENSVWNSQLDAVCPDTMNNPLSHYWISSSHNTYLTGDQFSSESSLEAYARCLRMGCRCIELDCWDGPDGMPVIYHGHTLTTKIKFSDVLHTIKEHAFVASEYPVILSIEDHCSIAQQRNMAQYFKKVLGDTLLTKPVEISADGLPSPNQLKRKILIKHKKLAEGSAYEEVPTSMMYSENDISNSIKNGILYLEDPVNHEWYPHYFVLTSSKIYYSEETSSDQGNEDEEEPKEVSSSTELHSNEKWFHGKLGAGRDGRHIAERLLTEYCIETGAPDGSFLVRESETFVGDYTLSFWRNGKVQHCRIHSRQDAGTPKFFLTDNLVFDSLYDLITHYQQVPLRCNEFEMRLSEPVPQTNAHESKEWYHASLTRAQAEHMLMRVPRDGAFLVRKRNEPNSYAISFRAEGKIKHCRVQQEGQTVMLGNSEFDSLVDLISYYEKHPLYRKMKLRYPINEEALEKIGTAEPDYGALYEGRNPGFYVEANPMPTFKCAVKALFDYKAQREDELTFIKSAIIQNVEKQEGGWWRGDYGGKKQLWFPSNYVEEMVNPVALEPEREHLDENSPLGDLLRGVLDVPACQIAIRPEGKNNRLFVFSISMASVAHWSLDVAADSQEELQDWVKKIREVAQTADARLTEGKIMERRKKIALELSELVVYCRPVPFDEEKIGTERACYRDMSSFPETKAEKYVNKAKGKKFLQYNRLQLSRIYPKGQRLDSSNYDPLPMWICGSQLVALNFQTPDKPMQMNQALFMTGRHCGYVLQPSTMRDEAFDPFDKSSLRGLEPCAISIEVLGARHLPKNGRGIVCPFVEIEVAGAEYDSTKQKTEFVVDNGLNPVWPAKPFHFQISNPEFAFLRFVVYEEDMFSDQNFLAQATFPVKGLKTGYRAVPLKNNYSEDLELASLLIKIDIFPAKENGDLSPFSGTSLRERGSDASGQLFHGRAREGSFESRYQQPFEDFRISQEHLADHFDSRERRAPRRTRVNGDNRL
Target,log2 fold change (saracatinib),log2 fold change (sotrastaurin),log2 fold change (alvocidib),log2 fold change (Tubastatin A),log2 fold change [1],log2 fold change (defactinib),log2 fold change (rucaparib),log2 fold change [2],log2 fold change (encorafenib),log2 fold change [3]
PRKAR2B (UniProt P31323),-0.024,-0.486 (active),-0.053,0.02,-0.168,-0.191,0.086,0.014,0.069,-0.004
PARP16 isoform 3 (UniProt Q8N5Y8),0.175,-0.038,-0.054,0.005,-0.009,0.046,0.198,-0.042,-0.087,-0.005
PSMC6 (UniProt P62333),-0.01,0.015,0.09,-0.025,-0.003,0.079,0.04,0.009,0.035,0.026
PDIK1L (UniProt Q8N165),-0.062,0.019,-0.087,0.063,0.192,0.014,0.111,-0.064,-0.022,-0.115
POLR3B (UniProt Q9NW08),-0.056,-0.129,-0.074,-0.045,-0.004,-0.03,-0.032,-0.047,0.039,-0.028
PSMD7 (UniProt P51665),-0.018,-0.028,0.088,0.001,0.015,0.079,0.063,0.022,0.03,0.017
PDSS2 (UniProt Q86YH6),0.159,0.218,-0.053,-0.013,-0.019,-0.076,0.07,-0.025,-0.154,-0.042
PRKAR1A (UniProt P10644),-0.067,0.105,0.121,0.007,0.366,0.14,0.13,0.005,0.073,-0.069
PSMC2 (UniProt P35998),-0.024,-0.03,0.046,-0.01,-0.014,0.061,0.033,0.035,0.018,0.001
POLR2M (UniProt P0CAP2),0.061,0.019,0.123,0.005,-0.015,0.041,0.05,-0.021,0.092,0.017
PIP4K2C (UniProt Q8TBX8),-0.049,-0.035,0.54,0.133,0.371,0.527,0.011,-0.042,0.051,-0.113
PSMD11 (UniProt O00231),-0.065,-0.051,0.051,0.077,0.013,0.059,0.039,0.041,0.042,-0.05
PIK3CD (UniProt O00329),-0.124,-0.106,0.055,0.003,0.08,-0.218,0.182,0.089,-0.019,-0.062
PEX13 (UniProt Q92968),-0.067,-0.083,0.022,0.061,-0.061,-0.011,-0.058,0.008,0.047,-0.087
POGLUT1 (UniProt Q8NBL1),-0.124,0,0.06,0.009,-0.004,0.039,0.069,-0.063,0.015,0.042
PARG (UniProt Q86W56),0.003,-0.102,-0.19,0.051,-0.113,-0.068,0.044,0.115,0.034,-0.025
PNPLA8 (UniProt Q9NP80),0.022,0.052,0.037,-0.009,-0.021,-0.051,0.038,-0.016,0.026,-0.01
PHKG2 (UniProt P15735),0.002,-0.071,-0.069,0.029,0.167,0.026,-0.032,0.1,0.181,-0.025
POMK (UniProt Q9H5K3),-0.047,0.007,-0.083,0.021,0.022,0.024,0.168,-0.052,0.089,-0.056
PCYT1B (UniProt Q9Y5K3),0.133,-0.13,-0.236,-0.028,-0.028,-0.162,-0.139,-0.036,0.04,-0.029
PRCP (UniProt P42785),0.019,0.054,0.003,-0.01,0.025,-0.009,0.01,-0.035,0.007,0.05
RAB11FIP1 (UniProt Q6WKZ4),0.021,-0.094,-0.028,0.005,0.045,-0.16,-0.012,-0.043,0.052,-0.019
PTPA (UniProt A6PVN8),0.21,0.003,0.034,0.131,-0.133,-0.045,0.072,-0.008,0.077,0.039
PDE2A (UniProt O00408),-0.011,-0.005,-0.003,0.208,0.01,-0.094,-0.051,-0.065,-0.064,-0.042
PCYT1A (UniProt P49585),-0.014,-0.105,-0.254,0.013,0.032,-0.186,-0.127,-0.097,-0.001,-0.02
PIP4K2B (UniProt P78356),-0.021,-0.088,0.204,0.022,0.179,0.176,-0.035,-0.083,0.049,-0.108
PLCG1 isoform 2 (UniProt P19174),-0.131,-0.005,-0.007,0.1,-0.048,-0.128,0.088,0.054,0.012,-0.007
PSMB6 (UniProt P28072),-0.027,-0.017,0.115,0.019,-0.022,0.089,-0.043,0.011,0.03,0.017
PSMC4 (UniProt P43686),-0.041,-0.011,0.047,-0.026,-0.032,0.074,0.039,0.037,0.019,0.005
PRKCA (UniProt P17252),-0.174,-0.502 (active),-0.017,0.018,0.026,-0.006,0.039,0.308,-0.038,0.005
